# TEAD-YAP block – TEAD-YAP interaction inhibition, primary screen, TEAD-YAP interaction inhibitor project, luminescence, HEK-TIYL cells; inhibition, % at 9.12 µM; 640,000 compounds, 1.4% hits; AID 1259422, 2018; TEAD-Gal4/YAP UAS-luciferase luminescence; in the data active = inhibition above about 32%
# GPR151 ag – activators of human GPR151, primary screen, cell-based, PathHunter beta-arrestin, luminescence; G-protein coupled receptor 151 (Homo sapiens), Q8TDV0; AID 1508602, 2020; PathHunter beta-arrestin GPR151 cells; 650,000 compounds, 1% hits; activation, % at 11.2 µM; in the data active = activation above about 4.9%
# MITF inh – MITF inhibitors, primary screen, biochemical, AlphaScreen, human; Microphthalmia-associated transcription factor (Homo sapiens), O75030; AlphaScreen MITF homodimerization, bead proximity signal; inhibition, % at 2.6 µM; 650,000 compounds, 0.91% hits; AID 1259374, 2018; in the data active = inhibition above about 50%
# FBW7 act – FBW7 E3 ligase activators, primary screen, biochemical, AlphaScreen, human; normalized activity (activation), % at 26.1 µM; 650,000 compounds, 0.13% hits; AlphaScreen FBW7–phospho-cyclin E peptide binding, activator screen; AID 1259310, 2017; in the data active = normalized activity above about 1.9%;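 also: purified mutant Fbw7 with reduced substrate affinity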
# GPR151 confirm – GPR151 activators, triplicate retest, confirmation, cell-based, PathHunter beta-arrestin, luminescence; shares compounds with GPR151 ag; GPR151 PathHunter beta-arrestin cells, 90 min; % of EA-reagent control over plate median; activation, % at 11.2 µM; 6,700 tested, under 10 active; AID 1508609, 2020;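 active = mean percent activation across replicates above the confirmation screen cutoff of 4.91%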
# GPR119 counter – GPR119 activators in beta-arrestin cells, counter-screen for GPR151 activator project, cell-based, PathHunter beta-arrestin, luminescence, triplicate; shares compounds with GPR151 ag; 90 min; 0 = compound-well median, 100 = enzyme-acceptor control; activation, % at 11.2 µM; 6,700 compounds, 0.3% hits; AID 1508611, 2020;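 active = mean percent activation in the counterscreen above 29.09%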;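 also: counterscreen on off-target GPR119 to flag nonselective hits from the GPR151 activator screen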
# Target sequence (Q8TDV5 whole entry, looked up): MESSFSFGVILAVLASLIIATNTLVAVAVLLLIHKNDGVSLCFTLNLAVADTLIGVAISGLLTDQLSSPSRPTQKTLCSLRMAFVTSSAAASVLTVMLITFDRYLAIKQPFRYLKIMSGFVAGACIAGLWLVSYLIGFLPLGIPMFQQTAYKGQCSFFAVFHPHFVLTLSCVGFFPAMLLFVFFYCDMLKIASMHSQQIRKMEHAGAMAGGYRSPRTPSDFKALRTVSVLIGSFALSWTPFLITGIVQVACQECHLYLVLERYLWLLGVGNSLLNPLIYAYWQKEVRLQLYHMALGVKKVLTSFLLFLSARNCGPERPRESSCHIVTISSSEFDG
# A number is an active result; . = inactive; / = no result given; ! = not active in a repeat. Hits are enriched below; roughly 3.5% of the tested compounds scored in any of these assays.
SMILES,TEAD-YAP block,GPR151 ag,MITF inh,FBW7 act,GPR151 confirm,GPR119 counter
CC(C)C1C2CCC(C2)C1N (stereo not drawn),.,5.3!,.,.,.,.
O=C(Cn1ccc2ccccc2c1=O)NCCC(=O)Nc1cccc(C(F)(F)F)c1,.,.,.,.,/,/
CN1C(=O)N(C)C2(CCN(C(=O)c3ccc4c(c3)OCO4)CC2)C1=O,.,.,.,.,/,/
C#CCN1C(=O)S/C(=C/c2ccc(C(=O)OC)cc2)C1=O,.,5.9,.,.,.,.
Cc1cc(/C=N/n2cnnc2)c(C)n1-c1ccc(Cl)cc1Cl,.,5.3,.,.,.,.
CC(C)(C)NC(=O)NC(=O)COC(=O)Cn1cnc2ccccc2c1=O,.,6.8,.,.,.,.
COc1ccc(CCNc2cc(C)nc(Nc3ccncc3)n2)cc1,.,.,.,.,/,/
C#C[C@]1(O)CC[C@H]2[C@@H]3CCC4=Cc5oncc5CC4(C)[C@H]3CCC21C (stereo partly drawn),.,5.5!,.,.,.,.
Cc1ccc(OCCN2CCNCC2)c(C)c1,.,.,.,.,/,/
CCOC(=O)CCN1C(=O)[C@H]2[C@H]3[C@H](O)[C@H](O)C/C(=N\NC(=O)OCc4ccccc4)[C@@H]3CC[C@H]2C1=O,/,.,.,.,/,/
CCC(C)(C)n1nnnc1C(c1ccc(C)cc1)N1CCN(Cc2cccnc2)CC1 (stereo not drawn),.,6.4,.,.,.,.
COc1ccc(OC)c(C2C=C(c3ccc(Cl)cc3)Nc3ncnn32)c1 (stereo not drawn),.,.,.,.,/,/
CN1CCN(c2ccc(-c3cncc(C(=O)NCCCN4CCCC4=O)c3)cc2)CC1,.,.,.,.,/,/
COc1ccc(-c2cc(C(=O)NN)c3cc(Br)ccc3n2)cc1,.,5.0,.,.,.,.
CCOC(=O)c1sc(C)c(C(=O)NC2CCCCC2)c1N,.,.,.,.,/,/
COC(=O)c1sc2ccccc2c1NC(=O)c1ccc(C(=O)c2ccccc2)cc1,.,.,.,.,/,/
CC(C)c1ccc(/C=C2/SC(=S)N(CC(=O)O)C2=O)cc1,.,.,.,.,/,/
CC(C)Sc1nc2c(c(=O)[nH]1)C(c1cccs1)C1=C(CCCC1=O)N2 (stereo not drawn),.,5.2,.,.,.,.
COc1ccc(CNc2nc(Nc3ccc(OC)nc3)nc3nc[nH]c23)cc1,.,.,.,.,/,/
Cc1cccc(NC(=O)NCc2noc3ccccc23)n1,.,5.6,.,.,.,.
c1nc(N2CCCCC2)c2sc3nc(N4CCOCC4)c4c(c3c2n1)CCCC4,.,6.2,.,.,.,.
CCOc1ccc(C2NC(=S)NC3=C2C(=O)CCC3)cc1 (stereo not drawn),.,5.8,.,.,.,.
CCOC(=O)C1CCCCN1C(=O)CCc1nnc(CCc2ccc(OC)cc2)o1 (stereo not drawn),.,.,.,.,/,/
Cn1cc(CN[C@H]2C[C@H]3C(=O)N[C@@H](Cc4ccccc4)C(=O)N3C2)c(-c2ccccc2)n1,.,9.8,.,.,.,.
Cc1cc2ncn(-c3ncnc4sc5c(c34)CCCC5)c2cc1C,.,4.9,.,.,.,.
SMILES,TEAD-YAP block,GPR151 ag,MITF inh,FBW7 act,GPR151 confirm,GPR119 counter
CC(=O)c1ccc(NC(=S)NC(=O)c2ccccc2F)cc1,.,15,.,.,.,.
CCN(CCNC(=O)c1cc(C)nn1-c1ccccc1)c1ccccc1,.,7.9,.,.,.,.
CCOc1ccc(NC(=O)CNC(=O)c2ccc(C(C)(C)C)cc2)cc1,.,9.1,.,.,.,.
COC(=O)c1sc2nc3cc(C)c(C)cc3cc2c1N,.,.,.,.,/,/
O=C(NCCN1CCN(c2cccc(Cl)c2)CC1)Nc1ccccc1,.,.,.,.,/,/
CCN(CC)S(=O)(=O)c1ccc(N=Cc2c(O)[nH]c(=S)[nH]c2=O)cc1,.,.,.,.,/,/
CCOc1ccc(C2C(C(=O)Nc3cc([N+](=O)[O-])ccc3OC)c3ccccc3C(=O)N2CCN2CCOCC2)cc1 (stereo not drawn),.,.,.,.,/,/
c1ccc2c(c1)sc1nnc(SCc3cn4cccnc4n3)n12,.,5.0,.,.,.,.
CCOC(=O)c1[nH]c(C)c(CNc2cccc(F)c2)c1C,.,.,.,.,/,/
Cc1ccccc1-c1nc(-c2ccc(Cl)cc2)no1,.,5.1,.,.,.,.
COc1ccc(CCn2ccc(-c3sc(NCc4ccco4)nc3C)n2)cc1,.,8.0,.,.,.,.
Nc1nc(Nc2ccc(N3CCOCC3)cc2)cc(-c2csc3ccccc23)n1,.,.,.,.,/,/
O=[N+]([O-])c1ccc(-c2ccc(S(=O)(=O)N3CCOCC3)cc2)cc1,.,5.6,.,.,.,.
COc1ccc(N2C(=O)CC(N(CCc3ccc(OC)c(OC)c3)C(=O)c3ccccc3)C2=O)cc1 (stereo not drawn),.,5.2,.,.,.,.
CC[C@@H](C(=O)C(C)[C@@H](O)[C@H](C)CCc1ccc(C)c(O)c1C(=O)O)C1OC(CC)(C2CC[C@](O)(CC)[C@H](C)O2)C[C@@H]1C (stereo partly drawn),.,12.7!,.,.,.,51.4
CCc1cc(=O)oc2cc(OC(=O)c3ccco3)ccc12,.,6.8,.,.,.,.
O=C(CNC(=O)c1cccs1)OCc1c(Cl)cccc1Cl,.,5.4,.,.,.,.
O=C1CC(c2ccc3c(c2)OCO3)c2ccc3ccccc3c2N1 (stereo not drawn),.,.,.,.,/,/
COc1ccc(OCC(=O)Nc2ccccc2N2CCOCC2)cc1,.,.,.,.,/,/
CCOC(=O)C(Cc1ccccc1)NC(=O)c1cccc2c1C(=O)N(Cc1cccnc1)C2 (stereo not drawn),.,.,.,.,/,/
COc1ccc(-c2nc(NCCN(C(C)C)C(C)C)nc(OC)n2)cn1,.,6.1,.,.,.,.
CC1CCCC(NS(=O)(=O)c2ccc(F)c(C(=O)Nc3cc(Cl)ccc3Cl)c2)C1C (stereo not drawn),.,7.3,.,.,.,.
COC(=O)c1c(NC(=O)c2ccc(C)cc2)sc2c1CCCC2,.,6.5,.,.,.,.
CN(CC1COCCO1)C(=O)c1cc(COc2c(F)cccc2F)on1 (stereo not drawn),.,16,.,.,.,.
CCn1c2ccccc2c2cc(CN3CCCC(O)C3)ccc21 (stereo not drawn),.,.,.,.,/,/
Cc1noc(C)c1COC(=O)CCc1ccc(S(=O)(=O)N2CCCCC2)cc1,.,5.0,.,.,.,.
O=C(N/N=C\c1cc(Br)ccc1F)c1ccc(=O)[nH]n1,.,.,.,.,/,/
Cc1cc(Nc2nccc(-c3cc(C#N)cc(N4CCOCC4)c3)n2)ccc1N1CCOCC1,.,.,.,.,/,/
CC(=NCCN1CCNCC1)c1c(C(F)(F)F)[nH]n(-c2nc3ccccc3s2)c1=O,.,.,.,.,/,/

# Screens from PubChem BioAssay.
